Among the data in PubChem BioAssay are growth inhibition, inhibition and outcome values, retold here.

Values without a mark were called inactive. For some of these results: Entries with a potency or affinity are not part of this list. Activity calls are given as the source filed them. Unless noted, no rule for the calls is given here.

Test [1] can be described thus: antimalarial activity against Dd2 strain (AID 2302;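 active = growth inhibition above 50% at the single 2 µM test dose, taken to imply half-maximal potency below 2 µM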;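 also: 0% = DMSO untreated growth and 100% = chloroquine plus artemisinin killed control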). Conditions: P. falciparum Dd2 in RBCs, LDH growth readout, 72 h; at 2 µM; hits give high values.
Test [2] is described as follows: human hepatoma cell viability loss – ATP luminescence, cytotoxicity control for P. falciparum antimalarial project, primary screen (AID 2303;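 active = inhibition above 50%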;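 also: 0% = DMSO wells and 100% = digitonin-killed cells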). As to conditions: HepG2 viability, 24-48 h, at 10 µM, hits give high values.
Test [3] concerns the target L-lactate dehydrogenase (Plasmodium falciparum (isolate CDC / Honduras)) (UniProt Q27743). Nature of the test: PfLDH activity inhibition – cell lysate, 3D7 strain, counter-screen for P. falciparum growth inhibition project (AID 2304).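 Also: 0% = vehicle and 100% = reference inhibitor.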 Conditions: P. falciparum 3D7 crude extract, LDH APAD/NBT absorbance; at 2 µM; hits give high values.
The nature of test [4]: inhibition of 3D7 malaria parasite growth – strain 3D7 (AID 2306).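 Also: 0% = DMSO wells and 100% = chloroquine plus artemisinin control wells.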 As to conditions: P. falciparum 3D7 erythrocytic growth, LDH absorbance, 72 h; at 2 µM; hits give high values.
The target in test [5] is Calcium-dependent protein kinase 1 (Plasmodium falciparum (isolate 3D7)) (UniProt P62344). Nature of the test: PfCDPK1 kinase inhibitors, biochemical, TCAMS library (AID 1159585; cut-off not given, nearly all actives have IC50 up to about 0.98 µM;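 also: inhibitors leave more ATP so luminescence rises with inhibition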). As to conditions: recombinant PfCDPK1, Kinase-Glo ATP depletion luminescence.
Sequence of Calcium-dependent protein kinase 1 (Plasmodium falciparum (isolate 3D7)) (P62344 whole entry, looked up): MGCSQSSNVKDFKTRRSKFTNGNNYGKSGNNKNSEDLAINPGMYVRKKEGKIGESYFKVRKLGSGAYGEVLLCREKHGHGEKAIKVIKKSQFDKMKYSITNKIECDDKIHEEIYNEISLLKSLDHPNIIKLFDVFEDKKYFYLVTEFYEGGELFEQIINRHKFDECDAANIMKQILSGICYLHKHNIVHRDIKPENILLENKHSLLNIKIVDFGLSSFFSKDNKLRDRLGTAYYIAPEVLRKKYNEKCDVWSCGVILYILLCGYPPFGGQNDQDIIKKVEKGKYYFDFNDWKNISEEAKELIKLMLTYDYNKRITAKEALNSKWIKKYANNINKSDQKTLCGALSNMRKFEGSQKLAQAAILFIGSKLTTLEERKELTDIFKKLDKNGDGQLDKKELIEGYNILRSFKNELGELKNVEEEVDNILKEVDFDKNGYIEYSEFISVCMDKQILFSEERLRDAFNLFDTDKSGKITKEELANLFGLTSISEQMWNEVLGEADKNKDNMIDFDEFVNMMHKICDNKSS
Test [6] deals with Plasmodium falciparum protein kinase 6 (PK6, PF3D7_1337100) (UniProt Q8IDW1). Kind of test: PfPK6 kinase inhibitors, biochemical, TCAMS library (AID 1159586). Conditions: recombinant PfPK6, Kinase-Glo ATP depletion luminescence.
Sequence of Plasmodium falciparum protein kinase 6 (PK6, PF3D7_1337100) (Q8IDW1 1-305): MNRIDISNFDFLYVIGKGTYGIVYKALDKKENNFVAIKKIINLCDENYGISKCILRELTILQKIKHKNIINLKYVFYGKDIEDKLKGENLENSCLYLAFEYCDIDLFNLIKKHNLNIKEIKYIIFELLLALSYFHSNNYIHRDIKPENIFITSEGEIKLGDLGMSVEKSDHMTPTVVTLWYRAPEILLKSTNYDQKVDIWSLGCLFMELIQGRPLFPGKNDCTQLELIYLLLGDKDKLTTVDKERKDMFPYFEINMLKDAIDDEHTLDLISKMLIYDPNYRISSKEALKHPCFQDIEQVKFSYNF
Test [7] has as its target Protein kinase 7 (PK7), Plasmodium falciparum 3D7 (PF3D7_0213400) (UniProt Q7YTF7). Kind of test: inhibition of Plasmodium PK7 catalytic activity – biochemical, TCAMS antimalarial set, Kinase-Glo luminescence (AID 1159587). Conditions: recombinant PfPK7, Kinase-Glo ATP depletion luminescence.
Test [8] deals with Calcium-dependent protein kinase 4 (Plasmodium falciparum (isolate 3D7)) (UniProt Q8IBS5). Nature of the test: PfCDPK4 kinase inhibitors, biochemical, TCAMS library (AID 1159588; cut-off not given, nearly all actives have IC50 up to about 0.91 µM). Conditions: recombinant PfCDPK4, Kinase-Glo ATP depletion luminescence.
Sequence of Calcium-dependent protein kinase 4 (Plasmodium falciparum (isolate 3D7)) (Q8IBS5 whole entry, looked up): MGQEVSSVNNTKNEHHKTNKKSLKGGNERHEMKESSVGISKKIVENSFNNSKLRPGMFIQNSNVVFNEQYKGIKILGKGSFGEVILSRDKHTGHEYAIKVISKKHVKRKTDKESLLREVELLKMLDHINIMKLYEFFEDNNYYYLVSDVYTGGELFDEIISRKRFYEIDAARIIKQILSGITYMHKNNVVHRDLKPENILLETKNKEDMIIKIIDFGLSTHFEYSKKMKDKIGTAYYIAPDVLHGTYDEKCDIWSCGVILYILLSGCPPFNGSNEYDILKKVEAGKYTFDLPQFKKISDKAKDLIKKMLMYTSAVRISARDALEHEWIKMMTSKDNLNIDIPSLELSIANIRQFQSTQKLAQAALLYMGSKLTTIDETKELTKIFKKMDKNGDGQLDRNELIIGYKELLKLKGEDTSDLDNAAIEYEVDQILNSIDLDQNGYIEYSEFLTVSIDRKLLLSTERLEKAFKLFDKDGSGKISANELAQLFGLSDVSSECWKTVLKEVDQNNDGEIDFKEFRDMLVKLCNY

Sequence of L-lactate dehydrogenase (Plasmodium falciparum (isolate CDC / Honduras)) (Q27743 whole entry, looked up): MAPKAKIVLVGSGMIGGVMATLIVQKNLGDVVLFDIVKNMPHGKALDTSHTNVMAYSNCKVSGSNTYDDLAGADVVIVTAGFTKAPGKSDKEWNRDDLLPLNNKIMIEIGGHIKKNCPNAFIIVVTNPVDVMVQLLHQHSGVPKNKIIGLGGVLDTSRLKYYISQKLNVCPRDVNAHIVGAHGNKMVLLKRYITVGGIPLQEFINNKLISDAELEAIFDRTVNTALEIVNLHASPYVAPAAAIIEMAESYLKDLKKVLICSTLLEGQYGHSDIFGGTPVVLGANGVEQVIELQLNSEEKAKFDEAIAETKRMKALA
Sequence of Protein kinase 7 (PK7), Plasmodium falciparum 3D7 (PF3D7_0213400) (Q7YTF7 1-343): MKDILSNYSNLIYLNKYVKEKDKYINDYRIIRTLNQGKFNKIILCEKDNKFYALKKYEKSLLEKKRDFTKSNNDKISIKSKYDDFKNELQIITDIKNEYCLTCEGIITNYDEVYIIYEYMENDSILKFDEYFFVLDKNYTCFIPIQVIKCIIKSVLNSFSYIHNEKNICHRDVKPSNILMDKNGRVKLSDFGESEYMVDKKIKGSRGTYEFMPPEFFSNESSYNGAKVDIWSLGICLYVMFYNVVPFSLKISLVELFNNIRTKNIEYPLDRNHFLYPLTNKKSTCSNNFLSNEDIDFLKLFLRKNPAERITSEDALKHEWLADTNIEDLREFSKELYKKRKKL

On to `O=C(Nc1ccc(OC2CCN(Cc3ccc(F)cc3)CC2)cc1)c1cccs1`, for which the results for the growth inhibition in test [1] and in test [4] were 52% (active) and 84% (active), respectively. Besides, the inhibition in test [2] is 6%; in test [3], -2%. Also, the outcome in test [5], in test [6], in test [7] and in test [8] was inactive.

As to `NS(=O)(=O)c1cccc(Br)c1`, the growth inhibition in test [1] is -5%; in test [4], 98% (active). The inhibition in test [2] and in test [3] was 0% each time. Moreover, the result in test [5], in test [6], in test [7] and in test [8] was inactive.

Take `COc1ccc2nccc(N3CCC(SCCNCc4ccc5c(n4)NC(=O)CO5)C3)c2n1` (stereo not given): the growth inhibition was 9% in test [1] and 101% (active) in test [4]. The inhibition in test [2] was 30%; in test [3], -2%. In addition, the outcome in test [5], in test [6], in test [7] and in test [8] was inactive.

Take `Cn1nccc1C(=O)NCCNCc1ccc(-c2ccc(-c3nc4ccccc4[nH]3)s2)cc1`: the values for the growth inhibition in test [1] and in test [4] were 97% (active) and 101% (active), respectively. The figures for the inhibition in test [2] and in test [3] were 23% and -9%, respectively. In addition, the outcome in test [5], in test [6], in test [7] and in test [8] was inactive.

Turning to `CO/C(=C\C=C\c1cc2cc(Cl)c(Cl)cc2[nH]1)C(=O)NCCCN(C)CCN(C)c1ccccc1`, the growth inhibition was 59% (active) in test [1] and 96% (active) in test [4]. In addition, the inhibition in test [2] is 38%; in test [3] it was 0%. For the same compound, the outcome in test [5], in test [6], in test [7] and in test [8] was inactive.

Take `CCc1sc(-c2ccc(C(C)(C)C)cc2)nc1C(=O)NCCCN1CCCC1=O`: the growth inhibition in test [1] is 69% (active); in test [4], 84% (active). Further, the inhibition in test [2] was 0%; in test [3], -5%. Also, the result in test [5], in test [6], in test [7] and in test [8] was inactive.

Regarding `O=S(=O)(c1c(Cl)cc(Cl)cc1Cl)N1CCCCC(c2ccc(Cl)cc2)=N1`, the figures for the growth inhibition in test [1] and in test [4] were 93% (active) and 95% (active), respectively. The inhibition in test [2] is 11%; in test [3], 3%. The result in test [5], in test [6], in test [7] and in test [8] was inactive.

As for `c1ccc(CN2CCC(NCc3ccc(-c4ccc(CNCc5cccnc5)cn4)cc3)CC2)cc1`, the results for the growth inhibition in test [1] and in test [4] were 13% and 97% (active), respectively. For the same compound, the inhibition was -1% in test [2] and -5% in test [3]. Besides, the result in test [5], in test [6], in test [7] and in test [8] was inactive.

Take `Cc1ccc2[nH]c3c(NCCN(C)C)ncnc3c2c1`: the figures for the growth inhibition in test [1] and in test [4] were 5% and 99% (active), respectively. Also, the inhibition in test [2] was 9%; in test [3] it was 0%. Moreover, the result in test [5], in test [6], in test [7] and in test [8] was inactive.

On to `Cc1cccc2[nH]c(-c3ccc(-c4ccc(CN5CCN(CCN6CCOCC6)CC5)cc4)cc3)nc12`, for which the growth inhibition is 74% (active) in test [1] and 98% (active) in test [4]. The inhibition in test [2] was 49%; in test [3] it was -1%. Moreover, the outcome in test [5], in test [6], in test [7] and in test [8] was inactive.

Regarding `CC1(C)N=C(N)NC(NOCc2ccc(Cl)c(Cl)c2)=N1`, the growth inhibition in test [1] was 27%; in test [4], 96% (active). Further, the inhibition was 5% in test [2] and 2% in test [3]. In addition, the result in test [5], in test [6], in test [7] and in test [8] was inactive.

In the case of `CN(Cc1ccc(-c2ccc(C(F)(F)F)cc2)cc1)C(=O)Cn1c(CCc2cccc(F)c2F)nc(=O)c2ccc(N3CCN(CCN4CCCCC4)CC3)nc21`, the growth inhibition in test [1] is 100% (active); in test [4], 101% (active). Further, the inhibition in test [2] is 100% (active); in test [3], 5%. Moreover, the outcome in test [5], in test [6], in test [7] and in test [8] was inactive.

As to `Cc1cc(Nc2ccnc(-c3ccc(Cl)cc3)n2)ccn1`, the results for the growth inhibition in test [1] and in test [4] were 23% and 94% (active), respectively. Moreover, the inhibition was 6% in test [2] and -4% in test [3]. The outcome in test [5], in test [6], in test [7] and in test [8] was inactive.

Consider `COc1cc(-c2[nH]c(-c3ccc(OCCN(C)C)cc3)cc2-c2ccncc2)ccc1Cl`, for which the growth inhibition in test [1] is 33%; in test [4] it was 93% (active). The figures for the inhibition in test [2] and in test [3] were 3% and 1%, respectively. The outcome in test [5], in test [6], in test [7] and in test [8] was inactive.

Take `Cc1cccc2[nH]c(-c3ccc(-c4ccc(NC(=O)Nc5ccc(F)c(F)c5F)cc4)s3)nc12`: the growth inhibition in test [1] was 99% (active); in test [4] it was 100% (active). The inhibition was 58% (active) in test [2] and 2% in test [3]. For the same compound, the outcome in test [5], in test [6], in test [7] and in test [8] was inactive.

Take `CC(C)CNCc1ccc(OCc2cccc(COc3ccc(CNCC(C)C)cc3I)c2)c(I)c1`: the results for the growth inhibition in test [1] and in test [4] were 84% (active) and 98% (active), respectively. The results for the inhibition in test [2] and in test [3] were 23% and -4%, respectively. Besides, the outcome in test [5], in test [6], in test [7] and in test [8] was inactive.

In the case of `COc1ccc(Cc2c(N)nc3nc(N)nc(N)c3c2C)cc1`, the growth inhibition is 3% in test [1] and 94% (active) in test [4]. The inhibition in test [2] is 64% (active); in test [3], -8%. Besides, the outcome in test [5], in test [6], in test [7] and in test [8] was inactive.

Turning to `Cc1ncccc1C(=O)Nc1ccc(-c2cccc(-c3nc4c(C)cccc4[nH]3)c2)cc1`, the growth inhibition was 31% in test [1] and 95% (active) in test [4]. Also, the inhibition was 6% in test [2] and -5% in test [3]. Moreover, the outcome in test [5], in test [6], in test [7] and in test [8] was inactive.

On to `Cc1cc(NCCc2ccccc2)nc(/N=C(\N)Nc2cccc(Cl)c2)n1`, for which the growth inhibition in test [1] is 100% (active); in test [4], 101% (active). The inhibition was 24% in test [2] and 4% in test [3]. The result in test [5], in test [6], in test [7] and in test [8] was inactive.

Turning to `FC(F)(F)c1ccc2nc(-c3ccc(-c4ccc(CN5CCN(c6cnccn6)CC5)cc4)cc3)[nH]c2c1`, the growth inhibition in test [1] was 50% (active); in test [4], 99% (active). The inhibition in test [2] is 21%; in test [3], -7%. Further, the result in test [5], in test [6], in test [7] and in test [8] was inactive.
